PubChem BioAssay (NCI)
This is part of a sample that, as a whole, favours compounds with a hit. Of some 83,000 tested, about 20% had one in any assay.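 Percent growth is the endpoint: 0 to 100 indicates growth inhibition (40 means 60% inhibition), 0 means no net growth, and negative values indicate cell death.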 Unmarked numbers belong to inactive results. Active and inactive are the calls of the source. The calls were made as follows: active = growth percent below 10; inactive = the rest.

What was measured:
Test in all cases: NCI-60 one-dose screen, 48 h (100 = growth as untreated, 0 = no growth, -100 = all killed)
Settings in all cases: 10 µM unless noted
[1] = test system: NCI-H226 lung
[2] = test system: NCI-H322M lung
[3] = test system: HOP-62 NSCLC
[4] = test system: NCI-H460 lung
[5] = test system: HOP-92 NSCLC
[6] = test system: NCI-H522 lung
[7] = test system: A549/ATCC NSCLC
[8] = test system: 786-0 renal
[9] = test system: COLO 205 colon

Row | Structure (SMILES) | growth [1] | growth [2] | growth [3] | growth [4] | growth [5] | growth [6] | growth [7] | growth [8] | growth [9]
1 | O=c1[nH]c2ccccc2n2cc3cccnc3c12 | 64.2% | 116% | 68.7% | 37.3% | 83.6% | 57.6% | 83.5% | 71.1% | 70%
2 | CC[C@H](Nc1nc(N)nc(C2CC2)c1C#N)c1nc2cccc(NCc3ccc(C(=O)NO)cc3)c2c(=O)n1-c1ccccc1 | -21.9% (active) | 21.3% | 5.11% (active) | -15.1% (active) | -14% (active) | -29.6% (active) | -30.6% (active) | -9.68% (active) | -17.8% (active)
3 | Cc1cc(C)cc(CCCCCCCCCCCCCCCCCC(=O)O)c1 | 111% | 110% | 107% | 113% | 116% | 92% | 96.6% | 99.5% | 113%
4 | COc1ccc(/C=C2\Cc3c(Br)cccc3C2=O)c(OC)c1 | 93.7% | 94.7% | 69.6% | 79.8% | 88.2% | 55.9% | 68.9% | 93% | 80.3%
5 | NNC(=O)Cc1ccccc1 | 78.2% | 74.2% | 92.2% | 94.7% | -17.8% (active) | 77.6% | 86.3% | 92.1% | 112%
6 | Nc1nc(N)c2cc(Sc3ccc(Cl)cc3)ccc2n1 | 48.9% | 27.7% | 53.1% | 13.4% | 6.59% (active) | 21% | 15.2% | 28% | -45.6% (active)
7 | CCOC(=O)NNc1cccc(Cl)c1 | 84.7% | 104% | 103% | 103% | 87.5% | 96.6% | 107% | 112% | 123%
8 | COc1ccc(/C(=C\c2cc(OC)c(OC)c(OC)c2)C(=O)N2CCCNCC2)cc1 | 100% | 103% | 106% | 110% | 102% | 100% | 105% | 111% | 110%
9 | CN(CCO)c1ccc(N2Cc3ccccc3OC3=C2C(=O)c2c(O)ccc(O)c2C3=O)cn1 | 0.236% (active) | -0.583% (active) | -46.3% (active) | -51.2% (active) | – | -49.8% (active) | -18.9% (active) | -91.2% (active) | -81.8% (active)
10 | CN1CCN(Cc2ccc(NC(=O)c3cncc(C#Cc4cnc5cccnn45)c3)cc2C(F)(F)F)CC1 | -3.9% (active) | 6.52% (active) | -6.79% (active) | -12.6% (active) | -9.42% (active) | -37.1% (active) | 4.87% (active) | 6.51% (active) | -48.1% (active)
11 | C[C@@H]1C[C@H](N)C[C@H](c2ccncc2NC(=O)c2ccc(F)c(-c3c(F)cccc3F)n2)C1 | 53.6% | 71% | 49.1% | 62.5% | 10.4% | 46.4% | 48.7% | 56.1% | -33.4% (active)
12 | C=CCN(CCOC(=O)c1ccc([N+](=O)[O-])cc1)CCOC(=O)c1ccc([N+](=O)[O-])cc1 | 94.9% | 91.1% | 91.9% | 115% | 87.1% | 95.3% | 102% | 103% | 112%
13 | CC(C)NCCCCCNc1cc(O)cc2cccnc12 | 92.1% | 56.9% | 71.5% | 105% | -8.76% (active) | 86.5% | 123% | 70.1% | -36.3% (active)
14 | COc1ccc(/C(=C\c2cc(OC)c(OC)c(OC)c2)C(=O)N2CCN(c3ccccc3)CC2)cc1O | 98.8% | 100% | 99% | 106% | 85.9% | 84.4% | 90% | 103% | 111%
15 | COc1ccc(-c2cn(-c3cccc(C(=O)/C=C/c4ccc(O)c(OC)c4)c3)c(=O)[nH]2)cc1 | 93.6% | 64.8% | 113% | 31.7% | – | -4.38% (active) | 31.5% | 34.5% | 105%
16 | CC[C@H](Nc1nc(N)nc(N)c1Cl)c1nc2cccc(NCc3ccc(C(=O)NO)cc3)c2c(=O)n1-c1ccccc1 | 4.53% (active) | 35.8% | 11.6% | 1.8% (active) | -15.7% (active) | -13.5% (active) | -4.67% (active) | 3.36% (active) | -20.1% (active)
17 | Cc1cc(C)c2c(n1)sc1c(Nc3ccc(O)cc3)ncnc12 | 32.4% | 46.2% | 18.5% | 10.1% | 35.5% | 32.4% | 26.7% | 12.6% | 33%
18 | FC(F)(F)C1=NNC(c2ccc3ccccc3c2)=NN1 | 87.4% | 103% | 106% | 101% | 95.6% | 97.2% | 102% | 107% | 105%
19 | COc1ccc2[nH]c(C(=O)OCc3ccc4c(Br)cc(Br)c(O)c4n3)cc2c1 | -64.7% (active) | 43.1% | 7.47% (active) | -75.1% (active) | -59.8% (active) | -68% (active) | -10.2% (active) | -81.8% (active) | -80.2% (active)
20 | CCOC(=O)C1=C(C)NC(SCc2nnc(-c3ccc(Cl)cc3)o2)=NC1c1ccc(Br)cc1 (stereo not drawn) | 78.9% | 86.4% | 86.9% | 80.4% | 57.8% | 67.6% | 62.4% | 84.9% | 77.6%
21 | CCCCCCCCCCC(C(O)c1ccccc1)N1CCCCC1 (stereo not drawn) | 33.6% | 45.8% | -75.3% (active) | -74.5% (active) | -14.8% (active) | 18% | 47.3% | 29% | -76.3% (active)
22 | CO[C@@]12[C@@H]3NC3CN1C1=C(C(=O)C(N)=C(C)C1=O)[C@@H]2COC(N)=O (stereo partly drawn) | -5.36% (active) | 14.4% | 19.2% | -18.9% (active) | 12.8% | -9.07% (active) | -61% (active) | -3.82% (active) | -0.289% (active)
23 | COc1cc2nccc(Oc3ccc(NC(=O)C4(C(=O)Nc5ccc(F)cc5)CC4)cc3)c2cc1Oc1ccc(N)cn1 | 36.5% | 49.4% | 51.2% | 31% | -11.5% (active) | 51.3% | 22.7% | 39.1% | 8.91% (active)
24 | CC(C)N=C1CCCC1C(=S)SSC(=S)C1CCCC1=NC(C)C (stereo not drawn) | 90.6% | 86.7% | 24.5% | 47.5% | 103% | 8.07% (active) | 71.1% | 91.4% | 88.8%
25 | COc1ccc(/C=C/C(=O)c2ccc(NC(=O)CSc3nnc(-c4ccc(Cl)cc4)n3-c3ccccc3)cc2)cc1 | 104% | 106% | 103% | 104% | 107% | 84.6% | 74% | 98% | 106%
26 | COc1ccc(/C=C2\CCCC3=C2N=C2SC(C)=NN2C3c2ccc(OC)c(OC)c2)cc1OC (stereo not drawn) | 31% | 27.9% | 23.1% | 19.1% | 37.2% | 35.8% | 20.1% | 53% | 22.2%
27 | CC(COC(=O)c1ccccc1)N1CC2CCC(C1)O2 (stereo not drawn) | 98.2% | 97.8% | 95.1% | 104% | 91.1% | 104% | 100% | 99.8% | 104%
28 | CC1C2CCC(C2)C1COCCOCCO (stereo not drawn) | 104% | 109% | 108% | 112% | 105% | 96% | 92% | 104% | 121%
29 | Cc1cc(N=Nc2ccc(-c3ccc(N=Nc4ccc(O)c(C(=O)O)c4)cc3)cc2)c(N)c(N=Nc2ccc(C(=O)O)cc2)c1N | 92.4% | 99.9% | 99.7% | 117% | 71.8% | 85.2% | 102% | 84.4% | 108%
30 | COc1ccc(NC(=O)c2ccc(C(F)(F)F)nc2Nc2ccc(Cl)cc2C)cc1Cl | 26.7% | 45.8% | 32.4% | 7.62% (active) | -8.93% (active) | 18.9% | 14.2% | 17% | -14.5% (active)
